Results taken from ChEMBL document CHEMBL4513216, “Probing the Open Global Health Chemical Diversity Library for Multistage-Active Starting Points for Next-Generation Antimalarials” (ACS Infect Dis, 2020).
Among all 69,000 compounds or so, about 8,600 (12%) showed an effect of 50% or more. The list comes from a sample in which strong results are over-represented; it also holds similar structures and randomly drawn compounds.

tested on: Plasmodium berghei; test: Screen against P. berghei liver stage (PbLuc), transformed with Luciferase, at 10uM; type: functional, HepG2; details: tested at 10 uM

SMILES | INHIBITION [%]
OC1(CN2CCCC2)CCCN(Cc2cnc(-c3ccco3)nc2)C1 (stereo not drawn) | 61
CS(=O)(=O)N1CCc2sc(C(=O)NCc3ccncc3)cc21 | 41.1
Cc1ccc(CN2CCC3(CC2)NC(=O)CC3c2ccncc2)cc1C (stereo not drawn) | 16.6
Cc1nc(C(=O)N2CCCCC2)nn1-c1ccccc1Cl | 4.52
CCc1nnc2n1CCN(Cc1nc3c(F)cccc3[nH]1)C2 | 58.1
CCOC(=O)[C@H]1CNC[C@H]1C(=O)OCC | 22
Cc1nc(CNC(=O)NC2CCN(c3ncccc3Cl)C2)no1 (stereo not drawn) | 25.4
O=C(CSC1CCc2ccccc2NC1=O)NC1CC1 (stereo not drawn) | -41.4
O=C(CCc1cccnc1)N1CCC(c2cnccn2)CC1 | 15.9
Cc1cccc(-c2cccc(CC3(C(=O)O)CCOCC3)c2)c1 | 13.5
Cc1noc(C)c1CN1CCc2ncnc(-c3cccnc3)c2CC1 | 25.8
COc1cc(-c2cccc3c2OC(CN)C3)ccc1O (stereo not drawn) | 50.8
Cc1ccc(CN2CCc3ncnc(OC(C)C)c3CC2)s1 | -34.6
O=C(CNC(=O)c1ccccc1Cl)Nc1nccs1 | -9.72
CC(c1nc(C2CC2)no1)N(C)Cc1ccc2c(c1)OCCO2 (stereo not drawn) | 12.3
CS(=O)(=O)N1CCC(NC(=O)COc2ccccc2Cl)CC1 | -19.9
Clc1ccc(C2(CNC3=NCCN3)CC2)cc1 | 56.6
CCOCC1CN(Cc2ccc(F)cc2)Cc2nn(C)cc21 (stereo not drawn) | 41.6
Cn1ccc(C(=O)NCc2ccc(N3CCCCC3)nc2)cc1=O | 46.2
Cc1ccc([C@]2(O)CC[C@H]3CN(Cc4cccnc4)C[C@H]32)nc1 | 41.2
COc1ccc(-c2noc(CN3CCc4cncnc4C3)n2)cc1 | 40.3
O=C(c1cccc(F)c1)N1CCN2C[C@H](OCc3cccnc3)C[C@H]2C1 | 17.1

SMILES | INHIBITION [%]
COc1ccc(C(=O)CNC(=O)c2nc(Cl)sc2C(C)C)cc1 | -44.2
Cc1nc(C)c(C(=O)NCCn2nc3ccccn3c2=O)s1 | 4.283
Cn1cc(CN2CC[C@H]3OCC[C@@H](C(=O)Nc4cnccn4)[C@@H]3C2)cn1 | 38.5
Cc1cc(N(C)C)nc(C2(C)CCNCC2)n1 | -5.8
Cc1ncc(CN(C)C2CCCN(c3cccnn3)C2)s1 (stereo not drawn) | 58.3
CC(C)NC(=O)c1cc2c(nc1N(C)C)CCN(S(=O)(=O)C1CC1)CC2 | -37.9
O=C(NCCS(=O)(=O)N1CCN(c2ncccn2)CC1)C1CCCC1 | -33.5
CC1CCCCN1C(=O)CCn1cnc2sccc2c1=O (stereo not drawn) | 42.7
Cc1cc(N2CCCC2c2nc(C)cc(CCC(=O)O)n2)ncn1 (stereo not drawn) | 9.93
CCO[C@H]1CN(CC2CCOCC2)[C@@H]2CCCO[C@H]12 | 38.5
Cn1nc2c(cc1=O)CN(c1ncnc3ccsc13)CC2 | 34.6
Nc1nccc(C2CCN(CCO)C2)n1 (stereo not drawn) | 15.5
CCN1CCC(NC(=O)CN2CCCC2Cn2nc(C)nc2C)CC1 (stereo not drawn) | 31.2
CCCS(=O)(=O)N1CCC(Oc2ccc(C#N)cc2)CC1 | 25.8
CSCC(CCO)NC(=O)c1cccc(F)c1Cl (stereo not drawn) | 65.9
OCc1csc(N2CCCC(COc3cccc(F)c3)C2)n1 (stereo not drawn) | 39.9
CC(=O)N(C)Cc1ccccc1NC(=O)N(C)CCc1cccs1 | 52.3
CN1C(=O)C2(CC(=O)Nc3c2cnn3C(C)(C)C)c2c(Cl)cccc21 (stereo not drawn) | 5.58
CN(c1ccncn1)C1CC2(CCN(C(=O)c3cccn3C)C2)C1 (stereo not drawn) | 15.9
CS(=O)(=O)NCCC1CCCCN1C(=O)NCCc1ccccc1 (stereo not drawn) | 28.3
OC1(CNCCSCc2ccccc2)CCCNC1 (stereo not drawn) | 55.4
O=C(O)c1cc2c(nc1O)CC(c1cccc(Cl)c1)CC2=O (stereo not drawn) | -23.7

SMILES | INHIBITION [%]
CC(C)OCCOCc1cccc(NC(=O)NCC(=O)N(C)C)c1 | 44.4
O=C(NCCC1CN(C2CCCC2)CCO1)c1cc(=O)[nH]c(=O)[nH]1 (stereo not drawn) | 51.5
CCN1C[C@H]2C3(CCN(S(=O)(=O)CC)CC3)CC[C@@]2(C(=O)N(C)C)C1 | 13.7
CCOc1ccc(N2CCCN=C2NC(=O)c2ccccc2C)cc1 | -11.5
Fc1ccc(-c2cnc(C3CCCN3)cn2)cc1 (stereo not drawn) | 27
CC(=O)N1CCCN(C(=O)CCc2c(C)nc3ccnn3c2C)CC1 | 10
Cc1cccc(S(=O)(=O)NCC2CCN(c3cnccn3)CC2)c1 | -87.6
O=S(=O)(CCC1CCCO1)NCc1ncc(-c2ccccc2)o1 (stereo not drawn) | 20
Cc1cc(-c2nn3c(C4CC4)nnc3s2)on1 | -6.47
CC(C(=O)NCc1ccnc(N(C)C)c1)n1cccn1 (stereo not drawn) | 49.4
COc1cccc(CN(Cc2ccco2)Cc2cnc(C)n2C)c1 | 65.7
Cc1cc(C)n(C2CCCN(C(=O)c3cccc(F)c3F)C2)n1 (stereo not drawn) | 33
O=C(NCc1cccc(N2CC=CC2)c1)NC1CC1 | -37.7
CS(=O)(=O)CCn1ccc(NC(=O)CCc2cccc(F)c2)n1 | 13.8
Cn1cnnc1S(=O)(=O)Cc1cc(Cl)c2c(c1)OCO2 | 68.4
Cc1cnn(CC(C)NCc2ccc(C#N)cc2)c1 (stereo not drawn) | 32.8
CC(=O)N1CCN(C(=O)CCCc2nc(C(C)C)no2)CC1 | -8.61
CC(C)c1cc(NCc2csc(C(C)C)n2)nc(N)n1 | 58
Cn1cnc2c1CCN(CC(O)c1ccc3c(c1)OCCO3)C2 (stereo not drawn) | 42.6
Cc1noc(-c2ccnc(N3CCC(CN4CCOCC4)CC3)c2)n1 | 69.4
COc1ccc(F)cc1-c1ccccc1CC1(C(=O)O)CCOCC1 | 26.7
COCCN1CC[C@H]2CN(Cc3ccc(C)s3)C[C@@H]2C1=O | -75

SMILES | INHIBITION [%]
O=C(CCc1ccccc1)NCC1CCN(Cc2ccsc2)CC1 | -11.8
CS(=O)(=O)N1CCC(C(=O)NC(Cc2ccsc2)c2nccs2)CC1 (stereo not drawn) | 38.1
CCn1cc(CN2CCCC(COc3ccc(F)cc3)C2)cn1 (stereo not drawn) | 74
CN(Cc1ccco1)Cc1cnc2n1CCN(S(C)(=O)=O)CC2 | 31.9
c1cc(CN2CCCC2c2noc(C3CC3)n2)on1 (stereo not drawn) | 37.4
COCCCNC(=O)c1ccccc1S(C)(=O)=O | 18.4
CCOc1ccc(N2CCCN=C2NC(=O)c2cccc(Cl)c2)cc1 | 23.5
CCc1cc(NCC(N)=O)nc(N2CCCCC2)n1 | 32
CNc1nc(C2CCN(C(=O)CC3CCCC3)C2)nc2c1CN(C)CC2 (stereo not drawn) | 67.7
COc1ccccc1CNC(Cc1cccs1)c1nc(C)c(C)s1 (stereo not drawn) | 55.6
Cn1cc(CN2CCc3onc(COc4cccnc4)c3C2)cn1 | 7.11
CC1=N[C@@]2(CC[C@@H]3CN(Cc4ccccc4F)C[C@@H]32)C(=O)N1CC1CC1 | 20.1
Cc1nc2[nH]cnc(NCCN3CCCC3)c-2n1 | 29.7
O=C(c1ccccc1)N1C[C@H]2CC[C@@H](C1)N(C(=O)CN1CCOCC1)C2 | 0.897
Cc1nc(C2CCCN2C(=O)COc2ccccc2)ncc1C(N)=O (stereo not drawn) | 52
Cc1noc([C@@]23CCO[C@@H]2CCN(C(=O)c2cc(C)on2)C3)n1 | 61.9
CSCCC(O)C(=O)N(C)Cc1cnn(-c2ccc(F)cc2)c1 (stereo not drawn) | 24.2
Cc1nnc(N2CCOC(CN(C)C)C2)c(C#N)c1C (stereo not drawn) | 49.25
Cc1nc(N2CCCC2)nc2c1CCN(C(=O)CC1CCCC1)CC2 | -10.3
C1Cc2nc(CCNc3nc(C4CC4)nc4c3CCNCC4)sc2C1 | 64.8
OC1CN(Cc2ccccc2)CCN(c2ccncc2)C1 (stereo not drawn) | 57.6
NC(=O)CC1CCN(Cc2ccccc2OCC(F)(F)F)CC1 | 16.1

SMILES | INHIBITION [%]
Cc1nn(C2CCCC2)c2c1C(c1ccc3c(c1)OCO3)SCC(=O)N2 (stereo not drawn) | 61.6
O=C(C1=CCCC1)N1CCC[C@]2(C[C@@H](OCc3ccncc3)CO2)C1 | -9.67
CC(C)N1CCC(CC(=O)N(C)C(C)c2cncs2)CC1 (stereo not drawn) | -3.58
CC(=O)N1CCCN(C(=O)NCCOc2ccc3c(c2)CCC3)CC1 | 35.15
Cc1cccc(C2(NC(=O)CCCn3cncn3)CCCC2)c1 | 57.3
CO[C@H]1CN(S(=O)(=O)c2ccc(F)cc2)C[C@@]12CCCO2 | -23.4
Cc1cnn(CCNCc2nnc(Cc3ccccc3)o2)c1 | 2.97
COCC1CC2(CCN(Cc3ccoc3)CC2)CN1Cc1ccccn1 (stereo not drawn) | 48.4
CCCS(=O)(=O)N1CCn2cc(CNc3ccccn3)nc2C1 | 23.3
COc1ccc(COCC(=O)N2CCCC(n3cncn3)C2)cc1 (stereo not drawn) | -9.76
O=C(NCc1ccc2c(c1)CCCO2)c1ccccc1C1CCNC1 (stereo not drawn) | -26.1
CCN1CCCN(S(=O)(=O)c2cc3ccccc3o2)CC1 | 46.6
Cc1oncc1C(=O)N1CCC2(CCN(Cc3cccc(F)c3)C2=O)C1 (stereo not drawn) | 1.48
O=C(Nc1ccc(Cl)cn1)C1CCCN(Cc2ccccn2)C1 (stereo not drawn) | 15.7
Cc1cc(-c2cnc(N3CCC(O)CC3)nc2-c2cccnc2C)on1 | 11.1
Cc1noc(C)c1CC(=O)N1CC[C@@](C)(O)[C@H](Oc2ccccc2)C1 | 41.55
CNc1oc(-c2ccc(OC)c(S(=O)(=O)N(C)C)c2)nc1C#N | 8.46
CN(Cc1ccc2c(c1)OCCO2)c1ncc(S(N)(=O)=O)s1 | 54.4
CC(C)(C(=O)NCC1CCN(Cc2ccccn2)C1)c1ccccc1 (stereo not drawn) | 49.2
O=C(NCc1ccccn1)c1cc2n(n1)CCNC2 | -54.5
